Reference: PubChem BioAssay (NCI)
This is part of a sample that, as a whole, favours compounds with a hit. Of some 83,000 tested, about 20% had one in any assay.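 96-well plates, one dose, 48 hours. Percent growth reported; active if below 10.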 Active and inactive are the calls of the source.

Columns and labels:
Assay in all cases: NCI-60 one-dose screen, 48 h (100 = growth as untreated, 0 = no growth, -100 = all killed)
[1] = system: NCI-H23 lung; conditions: 10 µM unless noted
[2] = system: NCI-H322M lung; conditions: 10 µM unless noted
[3] = system: HOP-62 NSCLC; conditions: 10 µM unless noted
[4] = system: NCI-H460 lung; conditions: 10 µM unless noted
[5] = system: HOP-92 NSCLC; conditions: 10 µM unless noted
[6] = system: NCI-H522 lung; conditions: 10 µM
[7] = system: A549/ATCC NSCLC; conditions: 10 µM unless noted
[8] = system: 786-0 renal; conditions: 10 µM unless noted
[9] = system: DU-145 prostate; conditions: 10 µM unless noted
[10] = system: K-562 leukemia; conditions: 10 µM unless noted
[11] = system: MALME-3M melanoma; conditions: 10 µM unless noted
[12] = system: MDA-MB-231 breast; conditions: 10 µM unless noted
[13] = system: RXF 393 renal; conditions: 10 µM unless noted
[14] = system: SF-268 CNS; conditions: 10 µM unless noted
[15] = system: SF-295 CNS; conditions: 10 µM unless noted
[16] = system: SF-539 CNS; conditions: 10 µM unless noted
[17] = system: UACC-257 melanoma; conditions: 10 µM unless noted
[18] = system: M14 melanoma; conditions: 10 µM unless noted
[19] = system: COLO 205 colon; conditions: 10 µM unless noted

Row | SMILES | growth [1] | growth [2] | growth [3] | growth [4] | growth [5] | growth [6] | growth [7] | growth [8] | growth [9] | growth [10] | growth [11] | growth [12] | growth [13] | growth [14] | growth [15] | growth [16] | growth [17] | growth [18] | growth [19]
1 | Cc1ccccc1-c1cc(-c2ccc(Br)s2)[nH]c(=O)c1C#N | 96.8% (inactive) | 97.9% (inactive) | 104% (inactive) | 106% (inactive) | 77.9% (inactive) | 93.4% (inactive) | 107% (inactive) | 97.6% (inactive) | 110% (inactive) | 90.3% (inactive) | 88.9% (inactive) | 100% (inactive) | 106% (inactive) | 104% (inactive) | 95.1% (inactive) | 112% (inactive) | 104% (inactive) | 93.6% (inactive) | –
2 | COc1ccc(OC2=CC(=O)c3ccc(C)nc3C2=O)cc1 | 65.7% (inactive) | 102% (inactive) | 89.1% (inactive) | 86.1% (inactive) | 122% (inactive) | 55.2% (inactive) | 96.4% (inactive) | 109% (inactive) | 102% (inactive) | 43.5% (inactive) | 128% (inactive) | 90.1% (inactive) | 88.9% (inactive) | 79.2% (inactive) | 96.8% (inactive) | 89.6% (inactive) | 93.8% (inactive) | 87.3% (inactive) | –
3 | CC(=O)OC[C@]1(C)C=C2C(=O)[C@](C)(O)C3(CC3)C(C)=C2[C@H]1OC(C)=O | 75% (inactive) | 98.5% (inactive) | 53.7% (inactive) | 95.1% (inactive) | 122% (inactive) | 71.1% (inactive) | 100% (inactive) | 87.8% (inactive) | 16.7% (inactive) | 93.1% (inactive) | 111% (inactive) | 93.2% (inactive) | 3.69% (active) | 69.4% (inactive) | 83% (inactive) | 95.2% (inactive) | 106% (inactive) | 88.2% (inactive) | –
4 | CCCCCCCC/C=C\CCCCCCCCOc1cccc(CC(=O)NCC[N+]2(C)CCOCC2)c1 | 90.4% (inactive) | 101% (inactive) | 66.3% (inactive) | 67% (inactive) | 86.4% (inactive) | 77% (inactive) | 90.6% (inactive) | 94.9% (inactive) | 93.6% (inactive) | 73.4% (inactive) | 93.3% (inactive) | 87.2% (inactive) | 6.07% (active) | 70.2% (inactive) | 89.1% (inactive) | 96.2% (inactive) | 93.6% (inactive) | 87% (inactive) | –
5 | COC(=O)c1c2c(c(C)[n+]([O-])c1C)C(=O)C=C(NCc1cccc(Cl)c1)C2=O | -63% (active) | -18.3% (active) | -19.8% (active) | -3.61% (active) | -32.2% (active) | -63.5% (active) | -49.5% (active) | 6.87% (active) | -98.3% (active) | -1.12% (active) | -96.9% (active) | -27.3% (active) | -32.1% (active) | -0.347% (active) | -96% (active) | -91.7% (active) | -88.5% (active) | -79.6% (active) | –
6 | O=S(=O)(Nc1ccccc1Cl)c1ccc(-c2cnc(C3CC3)o2)cc1 | 39.9% (inactive) | 42.3% (inactive) | 34.1% (inactive) | 18% (inactive) | 37.1% (inactive) | 10.9% (inactive) | 31.4% (inactive) | 51.1% (inactive) | 13.5% (inactive) | 20.1% (inactive) | 47.3% (inactive) | 34.8% (inactive) | -27% (active) | 53.5% (inactive) | 12.2% (inactive) | -22.7% (active) | 69.4% (inactive) | 19% (inactive) | –
7 | COc1cc(/C=C/C(=O)CC(=O)/C=C/c2cc(Br)c(OC)c(OC)c2)cc(Br)c1OC | 100% (inactive) | 97.6% (inactive) | 93.1% (inactive) | 109% (inactive) | 93.7% (inactive) | 92.8% (inactive) | 96.1% (inactive) | 94.3% (inactive) | 108% (inactive) | 73.3% (inactive) | 96.6% (inactive) | 101% (inactive) | 114% (inactive) | 104% (inactive) | 102% (inactive) | 102% (inactive) | 93.1% (inactive) | 96.9% (inactive) | –
8 | COc1ccc(/C=C/C(=O)N2CCC(O)CC2)cc1OC1CCCC1 | 103% (inactive) | 108% (inactive) | 95.1% (inactive) | 104% (inactive) | 95.7% (inactive) | 87.1% (inactive) | 91.4% (inactive) | 104% (inactive) | 110% (inactive) | 102% (inactive) | 109% (inactive) | 103% (inactive) | 118% (inactive) | 101% (inactive) | 101% (inactive) | 95.8% (inactive) | 101% (inactive) | 107% (inactive) | –
9 | CCN(CC)c1ccc2c(c1)OS(=O)(=O)N=C2 | 95.6% (inactive) | 107% (inactive) | 99.9% (inactive) | 109% (inactive) | 85.4% (inactive) | 97.6% (inactive) | 106% (inactive) | 93% (inactive) | 108% (inactive) | 101% (inactive) | 98.1% (inactive) | 134% (inactive) | 119% (inactive) | 97.7% (inactive) | 99.4% (inactive) | 99.9% (inactive) | 103% (inactive) | 98.6% (inactive) | –
10 | CC(=O)OC[C@H](O)[C@@]1(O)CC[C@H]2[C@@H]3CCC4=CC(=O)CC[C@]4(C)[C@H]3[C@@H](O)C[C@@]21C | 103% (inactive) | 112% (inactive) | 115% (inactive) | 97.3% (inactive) | 81.7% (inactive) | 99.6% (inactive) | 83.1% (inactive) | 104% (inactive) | 93.7% (inactive) | 89.5% (inactive) | 95.8% (inactive) | – | 134% (inactive) | 97.1% (inactive) | 111% (inactive) | 100% (inactive) | 110% (inactive) | 104% (inactive) | –
11 | N#C/C(=C\c1ccc[nH]1)c1cc2ccccc2[nH]1 | 39.1% (inactive) | 87.5% (inactive) | 85.1% (inactive) | 71.1% (inactive) | 76.9% (inactive) | – | 54.2% (inactive) | 93.4% (inactive) | 80% (inactive) | 42.5% (inactive) | 88% (inactive) | 59.7% (inactive) | 92.5% (inactive) | 78.1% (inactive) | 53.7% (inactive) | 79.7% (inactive) | 69.9% (inactive) | 80.3% (inactive) | 88.6% (inactive)
12 | CCN(CC)c1ccc(/C=C(\C#N)c2cc3ccccc3[nH]2)cc1 | 79.2% (inactive) | 88.7% (inactive) | 77.7% (inactive) | 24.4% (inactive) | 97% (inactive) | – | 39.4% (inactive) | 80% (inactive) | 74.1% (inactive) | 14.2% (inactive) | 71.7% (inactive) | 48.6% (inactive) | 94% (inactive) | 71.8% (inactive) | 46.9% (inactive) | 58.3% (inactive) | 81.5% (inactive) | 29.6% (inactive) | 45.3% (inactive)
13 | Cc1cccc2c(=O)c3c(sc12)c(NCCNCCO)nc1ccccc13 | 55.3% (inactive) | 37.7% (inactive) | 22.6% (inactive) | 9.95% (active) | 33.1% (inactive) | 29.1% (inactive) | 37.7% (inactive) | 52.9% (inactive) | 27.3% (inactive) | -65.7% (active) | -42.2% (active) | -15.3% (active) | 38.1% (inactive) | 56.6% (inactive) | 65% (inactive) | 50.6% (inactive) | 77.8% (inactive) | -56.4% (active) | –
14 | NC(=S)N/N=C1\c2ccccc2-c2c(F)c(F)c(F)c(F)c21 | 72.4% (inactive) | 93.5% (inactive) | 75.6% (inactive) | 76.6% (inactive) | 87% (inactive) | 57.4% (inactive) | 87.5% (inactive) | 88.8% (inactive) | 81.7% (inactive) | 9.46% (active) | 73.6% (inactive) | – | 123% (inactive) | 85.3% (inactive) | 99.5% (inactive) | 96.1% (inactive) | 23.1% (inactive) | 70.2% (inactive) | –
15 | CCC(=O)Nc1nnc(Cc2ccc(OC)c(OC)c2)s1 | 60.4% (inactive) | 24.9% (inactive) | -67.2% (active) | -43.7% (active) | 32.6% (inactive) | – | -55% (active) | 9.21% (active) | -49.6% (active) | 2.4% (active) | -46.3% (active) | 1.66% (active) | -32.9% (active) | -14% (active) | -78.7% (active) | -74.1% (active) | -26.3% (active) | 22.7% (inactive) | 28.2% (inactive)
16 | Fc1c[c-]c(-c2ccccn2)c(F)c1.Fc1c[c-]c(-c2ccccn2)c(F)c1.[Cl][Pt+].[Cl][Pt+].c1ccc([PH+](C[PH+](c2ccccc2)c2ccccc2)c2ccccc2)cc1 | -6.3% (active) | 66.6% (inactive) | 20.9% (inactive) | 8.7% (active) | 2.42% (active) | – | 20.6% (inactive) | 31.8% (inactive) | 22.8% (inactive) | 10.2% (inactive) | -41.2% (active) | -15.4% (active) | 34% (inactive) | 21.9% (inactive) | 17.3% (inactive) | 29.5% (inactive) | -0.265% (active) | 22.7% (inactive) | -65.2% (active)
